An excerpt weighted towards active compounds, which were near 2.4% of everything screened.
SENP7 inh: SENP7 protease inhibition | Q9BQF6 | recombinant SENP7, Z-RLRGG-aminoluciferin luminescence, 40 min | inhibition, % at 5 µM | hit rate 1.5% among 330,000 | AID 434973;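 active = inhibition above about 50% at the single test dose, limit read from the data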;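 note: plate controls were DMSO with enzyme for no effect and no enzyme buffer wells for full effect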
SENP6 inh: SENP6 protease inhibition; Q9GZR1; Recombinant SENP6 catalytic domain, aminoluciferin luminescence; AID 2599; hit rate 1.8% among 330,000; inhibition, % at 10 µM;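 active = inhibition above about 50% at the single tested dose, limit read from the data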;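 note: plate controls were DMSO wells with enzyme for no effect and DMSO wells lacking enzyme for full effect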
Target sequence (Q9GZR1 628-1112 limits assumed): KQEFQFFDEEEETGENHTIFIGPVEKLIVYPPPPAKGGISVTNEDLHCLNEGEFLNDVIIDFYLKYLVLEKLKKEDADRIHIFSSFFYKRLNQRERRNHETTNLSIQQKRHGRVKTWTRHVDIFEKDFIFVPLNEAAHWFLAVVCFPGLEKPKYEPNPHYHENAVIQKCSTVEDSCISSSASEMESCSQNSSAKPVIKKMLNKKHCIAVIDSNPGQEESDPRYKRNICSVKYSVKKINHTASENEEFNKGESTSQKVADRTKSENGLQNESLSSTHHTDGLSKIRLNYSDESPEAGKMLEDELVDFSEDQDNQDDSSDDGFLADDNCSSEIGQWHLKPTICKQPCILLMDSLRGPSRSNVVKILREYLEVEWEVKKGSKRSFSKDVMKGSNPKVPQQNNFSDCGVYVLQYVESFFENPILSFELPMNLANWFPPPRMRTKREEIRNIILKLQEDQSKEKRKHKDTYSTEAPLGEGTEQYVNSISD
Platelet DG rel: modulates dense granule release in human platelets. hit rate 0.22% among 300,000. AID 1663. inhibition, %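 (compounds screened at 7.5 µM in platelet-rich plasma)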. human platelet-rich plasma, SFLLRN dense granule ATP release, luminescence;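 active = mean replicate score, as percent of positive control, at or above 50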
SENP8 block-1: SENP8 (human) protease inhibition | hit rate 0.64% among 360,000 | recombinant SENP8, Nedd8 substrate fluorescence | Q96LD8 | inhibition, % at 20 µM; in the data active = inhibition mostly above about 40%, no sharp cut-off; inactive = mostly below about 27%
SENP8 block-2: blocks the human protease SENP8 | Q96LD8 | purified SENP8, Z-RLRGG-aminoluciferin cleavage, luminescence | inhibition, % at 10 µM | hit rate 1.2% among 330,000; in the data active = inhibition above about 50%
SENP8 confirm: human SENP8 inhibition, confirmed. shares compounds with SENP7 inh. Recombinant SENP8, Z-RLRGG-aminoluciferin luminescence, 60 min. inhibition, % at 12.5 µM. hit rate 40% among 6,200. AID 488912;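 active = mean inhibition across replicates above about 50%, limit read from the data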
SENP6 confirm: confirmation of human SENP6 protease inhibitors; shares compounds with SENP7 inh; recombinant SENP6, Z-RLRGG-aminoluciferin luminescence; inhibition, % at 12.5 µM; hit rate 58% among 6,200
SENP7 conf: human SENP7 inhibition, confirmed | shares compounds with SENP7 inh | recombinant SENP7, Z-RLRGG-aminoluciferin luminescence, 40 min | inhibition, % at 12.5 µM | hit rate 69% among 6,200 | AID 488917
Casp3 select: inhibits human caspase-3 in SENP selectivity test | hit rate 60% among 6,200 | shares compounds with SENP7 inh | purified caspase-3, Z-DEVD-aminoluciferin luminescence, 60 min | inhibition, % at 12.5 µM;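 active = mean inhibition above about 50%, limit read from the data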;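 note: plate controls were enzyme with DMSO for no effect and wells without caspase-3 for full effect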
Luc interf: counter-screen for SENP inhibitors: luminescence interference; shares compounds with SENP7 inh; Pre-incubated SENP8/Z-RLRGG-aminoluciferin, luciferase luminescence interference; inhibition, % at 12.5 µM; hit rate 39% among 6,200; AID 488919;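 active = mean inhibition above about 50% when retested at one dose, limit read from the data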;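 note: plate controls were DMSO wells with completed reaction for no effect and substrate without enzyme for full effect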
Starred values were filed as active, the others as inactive.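 Rule for the calls, unless noted: active = mean inhibition above about 50% in the one-dose retest (limit read from the data); inactive = the rest.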

What do the screens show for `c1ccc(COc2ccc(CN3CCN(c4ccccn4)CC3)cc2)cc1`?
SENP7 inh: 9; SENP6 inh: 54*; Platelet DG rel: 33; SENP8 block-1: 20; SENP8 block-2: 31; SENP8 confirm: 59*; SENP6 confirm: 53*; SENP7 conf: 72*; Casp3 select: 36; Luc interf: 66*

How did CC1=NN(c2nc(-c3ccccc3)cs2)C(=O)C1N=Nc1ccccc1 (stereo not given) do in these assays?
SENP7 inh: 9; SENP6 inh: 0; Platelet DG rel: -1; SENP8 block-1: 24; SENP8 block-2: -2

What do the screens show for `O=C(NC(Cc1ccc(O)cc1)C(=O)O)c1ccc2c(c1)OCO2` (stereo not given)?
SENP7 inh: -3; SENP6 inh: -2; SENP8 block-1: 10; SENP8 block-2: -2

What do the screens show for `O=C(CCCN1C(=O)/C(=C/c2ccccc2Cl)SC1=S)NCCCN1CCOCC1`?
SENP7 inh: 21; SENP6 inh: 52*; Platelet DG rel: -6; SENP8 block-1: 22; SENP8 block-2: 22; SENP8 confirm: 50*; SENP6 confirm: 44; SENP7 conf: 65*; Casp3 select: 30; Luc interf: 40

Results for COc1ccc(-c2nc(C#N)c(NCCc3ccccc3)o2)cc1OC ?
SENP7 inh: 59*; SENP6 inh: 72*; Platelet DG rel: 1; SENP8 block-1: inactive; SENP8 block-2: 57*; SENP8 confirm: 6; SENP6 confirm: 66*; SENP7 conf: 90*; Casp3 select: 56*; Luc interf: 59*

How did C/C(=N/NC(=O)c1ccc(-c2ccccc2)cc1)c1cccc(O)c1 do in these assays?
SENP7 inh: 9; SENP6 inh: 3; SENP8 block-1: 0; SENP8 block-2: -13

What do the screens show for `O=C(CSc1nnc(SCc2ccccc2)s1)N/N=C/c1c(Cl)cccc1Cl`?
SENP7 inh: -4; SENP6 inh: -15; Platelet DG rel: -4; SENP8 block-1: 20; SENP8 block-2: -16

What do the screens show for `O=C(Nc1nc2ccccc2[nH]1)c1cccc(Br)c1`?
SENP7 inh: 57*; SENP6 inh: -17; Platelet DG rel: -6; SENP8 block-1: -11; SENP8 block-2: 3; SENP8 confirm: -6; SENP6 confirm: 1; SENP7 conf: 3; Casp3 select: 34; Luc interf: 10

What do the screens show for `Cc1cc(C=C2C(=O)c3ccccc3C2=O)c(C)n1-c1ccccc1`?
SENP7 inh: 93*; SENP6 inh: 92*; Platelet DG rel: 10; SENP8 block-1: -21; SENP8 block-2: 74*; SENP8 confirm: 9; SENP6 confirm: 10; SENP7 conf: 3; Casp3 select: 20; Luc interf: -3

What do the screens show for `Cc1ccc(NC(=O)c2ccn(C)n2)c(Br)c1`?
SENP7 inh: 44; SENP6 inh: 61*; Platelet DG rel: 21; SENP8 block-1: 18; SENP8 block-2: 42; SENP8 confirm: 47; SENP6 confirm: 42; SENP7 conf: 81*; Casp3 select: 68*; Luc interf: 61*

Results for COc1ccc(-c2cc(-c3ccccc3O)[nH]n2)cc1OC ?
SENP7 inh: 88*; SENP6 inh: 80*; Platelet DG rel: 21; SENP8 block-1: 10; SENP8 block-2: 78*; SENP8 confirm: 93*; SENP6 confirm: 92*; SENP7 conf: 101*; Casp3 select: 69*; Luc interf: 93*

What do the screens show for `Cc1ccc(/C=N/c2sc3c(c2C#N)CCC3)s1`?
SENP7 inh: 84*; SENP6 inh: 78*; Platelet DG rel: 10; SENP8 block-1: 6; SENP8 block-2: 23; SENP8 confirm: 14; SENP6 confirm: 13; SENP7 conf: 16; Casp3 select: 15; Luc interf: 13

Results for Cc1ccn2c(c1)nc(=S)n2C(=O)c1ccccc1 ?
SENP7 inh: 76*; SENP6 inh: 60*; Platelet DG rel: 14; SENP8 block-1: -16; SENP8 block-2: -7; SENP8 confirm: 41; SENP6 confirm: 52*; SENP7 conf: 76*; Casp3 select: 39; Luc interf: 41

Results for N#CCCN(CCN1CCCC1)S(=O)(=O)c1ccc(-c2ccc([N+](=O)[O-])cc2)cc1 ?
SENP7 inh: -9; SENP6 inh: 18; Platelet DG rel: 9; SENP8 block-1: 10; SENP8 block-2: -12

How did Cc1ccc(NC(=S)N(CCC(C)C)C(C)c2ccncc2)c(Cl)c1 (stereo not given) do in these assays?
SENP7 inh: 13; SENP6 inh: -20; Platelet DG rel: -11; SENP8 block-1: 8; SENP8 block-2: 0

What do the screens show for `CCOC(=O)c1nnn(-c2ccc(OC)cc2)c1N`?
SENP7 inh: 7; SENP6 inh: -7; SENP8 block-1: 25; SENP8 block-2: 3

How did Cc1ccc(C)c(NC(=S)Nc2cccc3cnccc23)c1 do in these assays?
SENP7 inh: 54*; SENP6 inh: 79*; Platelet DG rel: 0; SENP8 block-1: -95; SENP8 block-2: 77*; SENP8 confirm: 12; SENP6 confirm: 17; SENP7 conf: 2; Casp3 select: 3; Luc interf: -2

Results for S=C(Nc1ccc(Cl)cc1)c1nc2ccccc2[nH]1 ?
SENP7 inh: 33; SENP6 inh: 59*; Platelet DG rel: -4; SENP8 block-1: 9; SENP8 block-2: 41; SENP8 confirm: 13; SENP6 confirm: 48; SENP7 conf: 92*; Casp3 select: 71*; Luc interf: 11

How did CN(C)C(CNc1ccc(S(C)(=O)=O)cc1[N+](=O)[O-])c1ccccc1 (stereo not given) do in these assays?
SENP7 inh: 6; SENP6 inh: 65*; Platelet DG rel: 1; SENP8 block-1: 34; SENP8 block-2: 44; SENP8 confirm: 4; SENP6 confirm: 2; SENP7 conf: 6; Casp3 select: 2; Luc interf: 3

How did Cc1occc1-c1nnc(SCC(=O)c2c(N)n(C3CC3)c(=O)[nH]c2=O)n1C do in these assays?
SENP7 inh: -3; SENP6 inh: -3; SENP8 block-1: 1; SENP8 block-2: 2

How did CC[C@@H]1[C@H]2CCCC(=O)N3CC[C@@H](C[C@@H]1Nc1ccccc1)[C@@H]23 do in these assays?
SENP7 inh: 0; SENP6 inh: -6; Platelet DG rel: -4; SENP8 block-1: 23; SENP8 block-2: 1

What do the screens show for `COc1c(C)cc(C(O)c2ncc(-c3ccc4ccccc4c3)[nH]2)cc1C` (stereo not given)?
SENP8 block-1: -187

What do the screens show for `O=C(NNc1ncnc2ccccc12)c1cccc(Cl)c1`?
SENP7 inh: 7; SENP6 inh: -10; Platelet DG rel: 1; SENP8 block-1: -38; SENP8 block-2: 3

Screens from PubChem.
